# Measurements from publication PMC11006913.
# Numbering of substitutions follows the chain as printed.
# How the values were obtained:
# Assay in all cases: PBM; 200 nM protein, PBS
# Conditions in all cases: dsDNA, one strand shown
# [1] = molecular target: T1, NKX2-4 (Homo sapiens, UniProt Q9H2Z4 175-261, P217L)
# T1 sequence: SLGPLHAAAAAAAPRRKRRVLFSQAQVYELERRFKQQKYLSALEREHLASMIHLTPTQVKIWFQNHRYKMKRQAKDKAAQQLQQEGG
# [2] = molecular target: T2, NKX2-4 (Homo sapiens, UniProt Q9H2Z4 175-261, T231S)
# T2 sequence: T1 sequence with L43P, T57S
# [3] = molecular target: T3, NKX2-4 (Homo sapiens, UniProt Q9H2Z4 175-261)
# T3 sequence: T1 sequence with L43P
# [4] = molecular target: T4, NKX2-4 (Homo sapiens, UniProt Q9H2Z4 175-261, R246Q)
# T4 sequence: T1 sequence with L43P, R72Q
# [5] = molecular target: NKX3-2 (Homo sapiens, UniProt P78367 192-278, P234S)
# [6] = molecular target: NKX3-2 (Homo sapiens, UniProt P78367 192-278)
# [7] = molecular target: T5, NKX2-6 (Homo sapiens, UniProt A6NCS4 118-204, R150C)
# T5 sequence: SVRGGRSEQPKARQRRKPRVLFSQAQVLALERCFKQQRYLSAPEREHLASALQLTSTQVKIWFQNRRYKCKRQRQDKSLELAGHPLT
# [8] = molecular target: T6, NKX2-6 (Homo sapiens, UniProt A6NCS4 118-204)
# T6 sequence: T5 sequence with C33R
# [9] = molecular target: T7, NKX2-6 (Homo sapiens, UniProt A6NCS4 118-204, F151L)
# T7 sequence: T5 sequence with C33R, F34L
# [10] = molecular target: VAX1 (Homo sapiens, UniProt Q5SQQ9 86-172)
# [11] = molecular target: VAX1 (Homo sapiens, UniProt Q5SQQ9 86-172, T142I)
# [12] = molecular target: VAX1 (Homo sapiens, UniProt Q5SQQ9 86-172, K157R)
# [13] = molecular target: T8, VENTX (Homo sapiens, UniProt O95231 78-163, R121Q)
# T8 sequence: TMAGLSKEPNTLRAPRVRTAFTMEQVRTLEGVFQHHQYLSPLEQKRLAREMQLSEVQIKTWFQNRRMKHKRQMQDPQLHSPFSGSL
# Sequence of NKX3-2 (Homo sapiens, UniProt P78367 192-278, P234S) (P78367 192-278 P234S): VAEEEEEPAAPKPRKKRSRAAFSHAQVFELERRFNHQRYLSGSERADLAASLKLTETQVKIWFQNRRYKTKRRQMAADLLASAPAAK
# Sequence of NKX3-2 (Homo sapiens, UniProt P78367 192-278) (P78367 192-278): as the sequence (P78367 192-278 P234S) above, with S43P counted along it
# Sequence of VAX1 (Homo sapiens, UniProt Q5SQQ9 86-172, T142I) (Q5SQQ9 86-172 T142I): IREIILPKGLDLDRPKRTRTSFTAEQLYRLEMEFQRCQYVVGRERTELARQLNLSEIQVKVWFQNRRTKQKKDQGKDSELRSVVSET
# Sequence of VAX1 (Homo sapiens, UniProt Q5SQQ9 86-172) (Q5SQQ9 86-172): as the sequence (Q5SQQ9 86-172 T142I) above, with I57T counted along it
# Sequence of VAX1 (Homo sapiens, UniProt Q5SQQ9 86-172, K157R) (Q5SQQ9 86-172 K157R): as the sequence (Q5SQQ9 86-172 T142I) above, with I57T, K72R counted along it
sequence,measurement,setting,value
CACTCTTA,binding signal,[1],"12.3 upbm affinity estimate (log intensity, higher = more binding, comparable within an allelic series)"
same,binding signal,[2],"12.7 upbm affinity estimate (log intensity, higher = more binding, comparable within an allelic series)"
same,binding signal,[3],"12.3 upbm affinity estimate (log intensity, higher = more binding, comparable within an allelic series)"
same,binding signal,[4],"12.8 upbm affinity estimate (log intensity, higher = more binding, comparable within an allelic series)"
same,binding signal,[5],"12.5 upbm affinity estimate (log intensity, higher = more binding, comparable within an allelic series)"
same,binding signal,[6],"12.6 upbm affinity estimate (log intensity, higher = more binding, comparable within an allelic series)"
CCGGCTCA,binding signal,[1],"9.54 upbm affinity estimate (log intensity, higher = more binding, comparable within an allelic series)"
same,binding signal,[2],"9.64 upbm affinity estimate (log intensity, higher = more binding, comparable within an allelic series)"
same,binding signal,[3],"9.59 upbm affinity estimate (log intensity, higher = more binding, comparable within an allelic series)"
same,binding signal,[4],"9.56 upbm affinity estimate (log intensity, higher = more binding, comparable within an allelic series)"
GGTACTCA,binding signal,[1],"12.5 upbm affinity estimate (log intensity, higher = more binding, comparable within an allelic series)"
same,binding signal,[2],"12.9 upbm affinity estimate (log intensity, higher = more binding, comparable within an allelic series)"
same,binding signal,[3],"12.4 upbm affinity estimate (log intensity, higher = more binding, comparable within an allelic series)"
same,binding signal,[4],"12.9 upbm affinity estimate (log intensity, higher = more binding, comparable within an allelic series)"
same,binding signal,[5],"12.5 upbm affinity estimate (log intensity, higher = more binding, comparable within an allelic series)"
same,binding signal,[6],"12.6 upbm affinity estimate (log intensity, higher = more binding, comparable within an allelic series)"
AAGTGGAA,binding signal,[1],"12.4 upbm affinity estimate (log intensity, higher = more binding, comparable within an allelic series)"
same,binding signal,[7],"11.6 upbm affinity estimate (log intensity, higher = more binding, comparable within an allelic series)"
same,binding signal,[8],"13.3 upbm affinity estimate (log intensity, higher = more binding, comparable within an allelic series)"
same,binding signal,[4],"12.9 upbm affinity estimate (log intensity, higher = more binding, comparable within an allelic series)"
same,binding signal,[9],"10.6 upbm affinity estimate (log intensity, higher = more binding, comparable within an allelic series)"
ATCCGGTG,binding signal,[1],"9.47 upbm affinity estimate (log intensity, higher = more binding, comparable within an allelic series)"
same,binding signal,[2],"9.42 upbm affinity estimate (log intensity, higher = more binding, comparable within an allelic series)"
same,binding signal,[3],"9.41 upbm affinity estimate (log intensity, higher = more binding, comparable within an allelic series)"
same,binding signal,[4],"9.45 upbm affinity estimate (log intensity, higher = more binding, comparable within an allelic series)"
CGGTCGAC,binding signal,[1],"9.4 upbm affinity estimate (log intensity, higher = more binding, comparable within an allelic series)"
same,binding signal,[2],"9.24 upbm affinity estimate (log intensity, higher = more binding, comparable within an allelic series)"
same,binding signal,[3],"9.3 upbm affinity estimate (log intensity, higher = more binding, comparable within an allelic series)"
same,binding signal,[4],"9.39 upbm affinity estimate (log intensity, higher = more binding, comparable within an allelic series)"
same,binding signal,[10],"7.17 upbm affinity estimate (log intensity, higher = more binding, comparable within an allelic series)"
same,binding signal,[11],"7.28 upbm affinity estimate (log intensity, higher = more binding, comparable within an allelic series)"
same,binding signal,[12],"7.34 upbm affinity estimate (log intensity, higher = more binding, comparable within an allelic series)"
CTTGAGGA,binding signal,[1],"11.9 upbm affinity estimate (log intensity, higher = more binding, comparable within an allelic series)"
same,binding signal,[2],"12.3 upbm affinity estimate (log intensity, higher = more binding, comparable within an allelic series)"
same,binding signal,[3],"11.8 upbm affinity estimate (log intensity, higher = more binding, comparable within an allelic series)"
same,binding signal,[4],"12.2 upbm affinity estimate (log intensity, higher = more binding, comparable within an allelic series)"
ATGTGCGC,binding signal,[1],"9.81 upbm affinity estimate (log intensity, higher = more binding, comparable within an allelic series)"
same,binding signal,[2],"9.85 upbm affinity estimate (log intensity, higher = more binding, comparable within an allelic series)"
same,binding signal,[3],"9.82 upbm affinity estimate (log intensity, higher = more binding, comparable within an allelic series)"
same,binding signal,[4],"9.8 upbm affinity estimate (log intensity, higher = more binding, comparable within an allelic series)"
ACCATTAG,binding signal,[13],"11.7 upbm affinity estimate (log intensity, higher = more binding, comparable within an allelic series)"
GTCCCACA,binding signal,[1],"9.65 upbm affinity estimate (log intensity, higher = more binding, comparable within an allelic series)"
same,binding signal,[2],"9.69 upbm affinity estimate (log intensity, higher = more binding, comparable within an allelic series)"
same,binding signal,[3],"9.67 upbm affinity estimate (log intensity, higher = more binding, comparable within an allelic series)"
same,binding signal,[4],"9.68 upbm affinity estimate (log intensity, higher = more binding, comparable within an allelic series)"
GAAGAGTA,binding signal,[1],"11.9 upbm affinity estimate (log intensity, higher = more binding, comparable within an allelic series)"
same,binding signal,[2],"12.2 upbm affinity estimate (log intensity, higher = more binding, comparable within an allelic series)"
same,binding signal,[3],"11.7 upbm affinity estimate (log intensity, higher = more binding, comparable within an allelic series)"
same,binding signal,[4],"12.2 upbm affinity estimate (log intensity, higher = more binding, comparable within an allelic series)"
AGCTGCGG,binding signal,[1],"9.39 upbm affinity estimate (log intensity, higher = more binding, comparable within an allelic series)"
same,binding signal,[2],"9.21 upbm affinity estimate (log intensity, higher = more binding, comparable within an allelic series)"
same,binding signal,[3],"9.33 upbm affinity estimate (log intensity, higher = more binding, comparable within an allelic series)"
same,binding signal,[4],"9.45 upbm affinity estimate (log intensity, higher = more binding, comparable within an allelic series)"
ATGAGTGG,binding signal,[1],"12.4 upbm affinity estimate (log intensity, higher = more binding, comparable within an allelic series)"
same,binding signal,[2],"12.8 upbm affinity estimate (log intensity, higher = more binding, comparable within an allelic series)"
same,binding signal,[3],"12.3 upbm affinity estimate (log intensity, higher = more binding, comparable within an allelic series)"
same,binding signal,[4],"12.8 upbm affinity estimate (log intensity, higher = more binding, comparable within an allelic series)"
CTCAAGAG,binding signal,[1],"12.4 upbm affinity estimate (log intensity, higher = more binding, comparable within an allelic series)"
same,binding signal,[2],"12.8 upbm affinity estimate (log intensity, higher = more binding, comparable within an allelic series)"
same,binding signal,[3],"12.3 upbm affinity estimate (log intensity, higher = more binding, comparable within an allelic series)"
same,binding signal,[4],"13 upbm affinity estimate (log intensity, higher = more binding, comparable within an allelic series)"
ACTTATCC,binding signal,[1],"11.9 upbm affinity estimate (log intensity, higher = more binding, comparable within an allelic series)"
same,binding signal,[2],"12.1 upbm affinity estimate (log intensity, higher = more binding, comparable within an allelic series)"
same,binding signal,[3],"11.7 upbm affinity estimate (log intensity, higher = more binding, comparable within an allelic series)"
same,binding signal,[4],"12.1 upbm affinity estimate (log intensity, higher = more binding, comparable within an allelic series)"
